For 96 compounds, inhibition results are on record in PubChem BioAssay AID525 (The Scripps Research Institute Molecular Screening Center, 2006).

Molecules are shown by their SMILES. The campaign covered roughly 65,000 compounds. About 360 (0.55%) were called active. The sample as a whole holds a higher share of actives than the screen did. Unmarked numbers belong to inactive results.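 The calls were made as follows: active = inhibition above the mean inhibition of all tested compounds plus 3 SD (cut at about 48% in these data); inactive = the rest.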

For this assay, the target named is Steroidogenic factor 1 (Homo sapiens) (UniProt Q13285). In words: suppressors of SF-1 driven luciferase transcription – cell-based, CHO-K1, Gal4-SF-1 LBD, luciferase luminescence, primary screen (AID 525).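 Also: 0% = SF-1 transfected cells with DMSO and 100% = mock-transfected cells lacking SF-1.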 The following applies: CHO-K1 Gal4-SF-1 LBD luciferase reporter; at 10 µM; active compounds read high. On the technique in general: Reporter assays use an easily measured gene product as a stand-in for the process of interest.
Sequence of Steroidogenic factor 1 (Homo sapiens) (Q13285 whole entry, looked up, the tested form may be a part): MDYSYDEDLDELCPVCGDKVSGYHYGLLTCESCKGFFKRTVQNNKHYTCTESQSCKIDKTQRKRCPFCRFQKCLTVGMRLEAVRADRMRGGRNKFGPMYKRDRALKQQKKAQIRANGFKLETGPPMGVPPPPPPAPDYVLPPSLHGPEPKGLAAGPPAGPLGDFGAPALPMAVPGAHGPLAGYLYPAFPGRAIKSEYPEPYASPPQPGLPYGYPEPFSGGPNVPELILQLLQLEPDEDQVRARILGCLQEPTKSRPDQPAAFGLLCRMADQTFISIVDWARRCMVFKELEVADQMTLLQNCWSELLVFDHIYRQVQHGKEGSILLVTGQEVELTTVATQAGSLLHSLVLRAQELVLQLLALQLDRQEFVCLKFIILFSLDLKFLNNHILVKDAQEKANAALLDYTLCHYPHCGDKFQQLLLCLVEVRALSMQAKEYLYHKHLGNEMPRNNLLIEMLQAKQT
For the compound `CC(C)CNC(=O)c1cc(-c2ccc(Br)cc2)on1`, the inhibition was -52.5%.
In the case of `COc1ccc(-c2cn3ccsc3n2)cc1` it was -53.3%; in that of `O=C(Nc1ccc(NC(=O)c2cccs2)cn1)c1ccco1`, -73.3%.
Consider `C=C(C)CSc1nc(N)c2c3c(sc2n1)CCC3`, for which the inhibition is -51.4%.
The result for `Fc1ccc2[nH]c3c(N4CCN(Cc5ccc6c(c5)OCO6)CC4)ncnc3c2c1` reads 83.3% (active); that for `c1cc(-n2cnnn2)ccc1NC1=NCCC1`, 9.1%; that for `COC(=O)c1cc(C(=O)CSc2nc(C)cc(C)n2)ccc1O`, 11.2%.
The result for `CCCCOC(=O)c1[nH]c(C)c(C(=O)OC)c1C` reads -77.7%; that for `C/C(=N\O)C1(C)N(O)C(C)(C)C(c2ccc(Br)cc2)=[N+]1[O-]` (stereo unspecified), 8.5%; that for `O=C1CCC(Cc2ccccc2)N1` (stereo unspecified), 7.6%.
In the case of `O=C(NCc1ccccc1)C1C(=O)N(Cc2ccccc2)C(=O)C1C1(O)CCCC1` (stereo unspecified) it was 4.4%.
With `CC(C)OCCCNc1ncnc2c1[nH]c1ccc(F)cc12`, the inhibition is 84.1% (active).
As to `Cc1ccsc1C(=O)OCC(=O)c1cc(C)n(CC2CCCO2)c1C` (stereo unspecified), the inhibition is 80.5% (active).
For `CCOc1ccc(-c2nnc(-c3ccco3)o2)cc1`, the inhibition is 48% (active).
With `CCC(=O)Nc1ccc2c(c1)nc(CCN1CCN(C)CC1)n2C`, the inhibition is 2.6%.
Take `Cn1c(=O)c2c(nc(SCCNS(=O)(=O)c3ccccc3)n2C)n(C)c1=O`: the inhibition was 13.3%.
The result for `O=C(CSc1nnc(-c2c[nH]c3ccccc23)n1-c1ccc(F)cc1)NCc1ccco1` reads -15.6%; that for `COc1ccccc1Oc1ccc(S(=O)(=O)Nc2cccnc2)cc1`, 13.8%; that for `Cc1[nH]c2ccc(S(N)(=O)=O)cc2c1C`, -22.2%.
In the case of `CCNC(=O)CCc1nc(-c2ccc(C(C)(C)C)cc2)no1` it was 86.4% (active).
In the case of `O=C(CN1CCN(c2ccccn2)CC1)NCc1cccs1` it was -7.1%; in that of `O=C(NCc1ccco1)c1cc2sccc2n1Cc1ccc(F)cc1`, 11%.
In the case of `CC(C)(C)NC(=O)C(c1ccco1)N(Cc1ccc2c(c1)OCO2)C(=O)Cn1nnc2ccccc21` (stereo unspecified), the inhibition is -8.6%.
The result for `O=C(NCCN1C(=O)C2C3C=CC(C3)C2C1=O)Nc1ccccn1` (stereo unspecified) reads -7.6%; that for `COCc1[nH]nc2c1C(C1C=CCCC1)C(C#N)=C(N)O2` (stereo unspecified), -8%.
As for `COc1ccc(OCCCC(=O)Nc2nnc(C3CCCO3)s2)cc1` (stereo unspecified), the inhibition was -1.2%.
The result for `O=S(=O)(c1cccs1)N1CCc2ccccc2C1` reads 12.2%; that for `CN(c1ccc(C(=O)NCCC2=CCCCC2)cc1)S(C)(=O)=O`, -55.4%; that for `C=CCn1c(=O)c2ccccc2n2c(SCC(=O)N3CCCc4ccccc43)nnc12`, 8.4%.
The result for `O=C(CSc1nnc2ccccn12)c1ccccc1` reads -55.3%; that for `N#Cc1ccc(OCCN2C(=O)NC3(CCSC3)C2=O)cc1` (stereo unspecified), -12.8%; that for `COC(=O)c1ccc(NC(=O)C(C)N2C(=O)c3ccccc3C2=O)cc1` (stereo unspecified), -11.5%.
`CC(=O)c1c(N2CCOCC2)nc(=S)n(Cc2ccccc2)c1C`: the inhibition is 4.9%.
In the case of `CCn1c(CSc2nncn2-c2ccc(OC)cc2)nc2cc(S(=O)(=O)N(C)C)ccc21` it was -10.1%; in that of `COc1ccc(-c2cc(C(=O)NC(C(=O)O)C(C)C)c(C)o2)cc1OC` (stereo unspecified), -56.5%.
In the case of `CCOC(=O)CNC(=O)CSc1nnc(-c2cccc(OC)c2)n1CC` it was 12.5%.
In the case of `COc1ccc(NC(=O)Nc2cccc3cccnc23)cc1` it was -65.5%; in that of `COc1cccc(-c2nc3n(n2)C(c2ccccc2Cl)C(C(N)=O)=C(C)N3)c1` (stereo unspecified), 17.2%; in that of `CCCCCN(C(=O)NC(=O)Nc1ccccc1OC)S(C)(=O)=O`, -5.9%.
Turning to `O=C(Nc1ccc(-c2nnc(-c3ccccc3)o2)cc1)C1CCCO1` (stereo unspecified), the inhibition was -65.9%.
In the case of `Cc1ccc(OCC(=O)Nc2ccc(-c3nnc(-c4ccco4)o3)cc2)cc1` it was -65.5%.
Regarding `COc1ccc(Nc2cc(C)nc(-n3nc(C)cc3C)n2)cc1`, the inhibition was 53.7% (active).
For `CCOC(=O)Cc1csc(NC(=O)C(C)(C)C)n1`, the inhibition is -20.2%.
For `CCN(CC)c1ccc(C(=O)OCC(=O)c2ccco2)cc1`, the inhibition was -53.6%.
In the case of `O=C(OCC(=O)c1cccs1)C1=COCCO1` it was -24.5%.
The result for `CC12CN(Cc3ccccc3)CC(C)(CN(Cc3ccccc3)C1)C2=NO` reads 25.5%; that for `Cn1c(NC(=O)c2ccco2)c(-c2ccccc2Cl)c(=O)c2ccccc21`, -7.6%.
In the case of `O=C(c1cccc(C(=O)N2CCc3ccccc32)n1)N1CCc2ccccc21` it was 0.9%; in that of `COC(=O)Cn1cc(C(=O)c2cccs2)c2ccccc21`, 2.8%.
For `CC(C)C(c1nnnn1Cc1ccccc1)N1CCC(C(N)=O)CC1` (stereo unspecified), the inhibition was 7.4%.
The result for `COc1ccc(CCNC(=O)CSc2nc(C)nc3c2oc2ccccc23)cc1OC` reads -27.3%.
As to `Cc1ccc(N2C(=O)c3ccccc3C2(O)c2ncc[nH]2)cc1` (stereo unspecified), the inhibition was -6.1%.
The result for `CC(C)COC(=O)c1ccc(NC(=O)C2C3C=CC(C3)C2C(=O)O)cc1` (stereo unspecified) reads -63.7%; that for `O=C(c1cnn2ccccc12)N1CCc2ccccc21`, -111%.
The result for `COc1ccc(CCN2CNc3c(c(=O)n(C)c(=O)n3C)C2)cc1OC` reads -1.5%; that for `COc1ccc(N2C(=O)C3CCCN3C2c2cc(OC)c(OC)cc2OC)cc1` (stereo unspecified), 2.8%; that for `CC(C)(CNCC(O)c1ccccc1)N1CCOCC1` (stereo unspecified), -12.6%.
The result for `CCS(=O)(=O)N1CCC(C(=O)N2CCN(c3ccccc3)CC2)CC1` reads 0.7%.
As for `CCC(=O)N1CCN=C1SCc1ccc(F)cc1`, the inhibition is -14.3%.
For the compound `O=C(CCS(=O)(=O)c1ccccc1)Nc1nc2c(s1)CCCC2`, the inhibition was -3.7%.
The result for `COc1cc(C2C3C(=O)N(c4ccccc4)C(=O)C3ON2c2ccccc2)ccc1O` (stereo unspecified) reads -51.7%; that for `O=C(CN1C(=O)C2C3C=CC(C3)C2C1=O)NCC1COc2ccccc2O1` (stereo unspecified), -7.1%; that for `NC(=O)CCCC1=NS(=O)(=O)c2ccccc2N1`, 10.1%.
In the case of `CCOC(=O)c1c(C(C#N)C#N)cc(C)nc1C` it was -2.3%; in that of `O=C(Nc1ccccc1C(F)(F)F)c1cc(-c2ccc(O)cc2)on1`, -64.4%; in that of `O=C(CN1C(=O)COc2ccccc21)NCCN1CCc2ccccc2C1`, 1.3%.
For the compound `COc1ccc(-c2noc(-c3cccc(OC)c3OC)n2)cc1OC`, the inhibition was -100%.
For the compound `COc1cccc2sc(Nc3nc(C)c(C(C)=O)s3)nc12`, the inhibition was -109%.
In the case of `O=C(Nn1cnc2ccccc2c1=O)c1ccc(F)cc1Cl` it was -64.7%; in that of `CCC(=O)Oc1cccc(C(=O)Nc2ccc(-c3nnc(-c4ccco4)o3)cc2)c1`, -79.8%; in that of `COc1ccc(OCc2ccc(-c3nc4ccccc4c(=O)n3N)o2)cc1`, -59%.
In the case of `COc1ccc(OC)c(Nc2nc(-c3ccc(O)c(O)c3)cs2)c1` it was 85.3% (active); in that of `CCOc1cccc(NC(=O)CC#N)c1`, -9.5%; in that of `Nc1ncc(-c2cc3ccccc3oc2=O)s1`, -79.3%.
The result for `Fc1ccc2nc(Nc3nc4c(s3)CCCC4)sc2c1` reads -90%.
Regarding `CCCOC(=O)Nc1ccccc1C(N)=O`, the inhibition was -2.2%.
The result for `COc1ccccc1N1CC(O)=C(c2nc3ccccc3s2)C1=N` reads -13.3%.
The result for `CCCNC(=O)C1CC(=O)N(c2ccc(OCC(=O)Nc3cccc(C)c3C)cc2)C1` (stereo unspecified) reads -1%; that for `COc1ccc(N2C(=O)CCC(C(=O)Nc3ccccn3)C2c2ccc(OC)c(OC)c2)cc1` (stereo unspecified), -11%.
In the case of `O=C(OC1CCOC1=O)c1ccc(-c2nc3ccccc3s2)s1` (stereo unspecified) it was 59.9% (active); in that of `Cc1cc(/C=N/n2cnnc2)c(C)n1-c1ccc2ncccc2c1`, 2.6%.
Regarding `O=C(Nc1cccc(Cl)c1)OCc1ccccn1`, the inhibition is -33.6%.
In the case of `O=C(CS(=O)(=O)c1cn(Cc2cccc(F)c2)c2ccccc12)N1CCCCC1` it was -5.4%.
The result for `O=C(c1cccc(C(=O)N2CCN(c3ccc(F)cc3)CC2)c1)N1CCN(c2ccc(F)cc2)CC1` reads 6.4%; that for `COc1ccccc1Nc1ncnc2c1oc1ccccc12`, -91.8%; that for `Clc1cccc(Cl)c1Cn1nnc(-c2cccs2)n1`, -50.8%.
Turning to `CC[C@H]1CN2CCc3cc(OC)c(OC)cc3[C@@H]2C[C@@H]1C[C@H]1NCCc2cc(OC)c(OC)cc21`, the inhibition is 96% (active).
The result for `Cn1c(=O)c2c(nc(SCC(=O)Nc3ccccc3N3CCCCC3)n2C)n(C)c1=O` reads -2.8%.
The result for `CCOC(=O)N1CCN(C(=O)C2CCN(c3ncnc4c3sc3cccc(F)c34)CC2)CC1` reads 55.2% (active); that for `C/C(=C\c1ccco1)C1Nc2cccc3cccc(c23)N1`, 1.5%.
Turning to `COc1cc2cc(CN(CCN3CCCC3)C(=O)Nc3ccccc3Cl)c(=O)[nH]c2cc1OC`, the inhibition is 8.5%.
In the case of `CSCC[C@H](NC(=O)NCCc1ccc(F)cc1)C(=O)O` it was -3.2%; in that of `O=C(NCc1ccccn1)Nc1ccc(F)cc1`, -14.7%; in that of `O=C(Oc1ccc(-c2nc(-c3ccccn3)no2)cc1)c1ccccc1`, 49.6% (active).
As for `CCC(C(=O)NC1CCCC1)N(C(=O)c1snc(C(N)=O)c1N)c1ccc2c(c1)OCCO2` (stereo unspecified), the inhibition is -2.2%.
The result for `CCOc1cc(S(=O)(=O)NC2CC(C)(C)NC(C)(C)C2)ccc1F` reads -4.6%.

A word on the inhibition: it is the change of the read-out against control, counted positive when it falls.
